In all, about 290,000 compounds went through this assay and about 27,000 (9.3%) were called active. Many of the other results were omitted from the sample, so actives are more common in it than they were. Unmarked numbers belong to inactive results. No stated cut-off is given here; in the data, active means inhibition mostly above about 28% (no sharp cut-off); inactive means mostly below about 43%.

A short description of the experiment: A qHTS for Small Molecule Inhibitors of Shiga Toxin. Further: 0% is about no effect. The following applies: Vero cells, Shiga toxin protein synthesis inhibition reporter; at 38.7 µM, hits give high values.
For `COC(=O)c1ccc(NC(=O)CSc2nnc(CNc3ccc(OC)cc3)n2C)cc1`, the inhibition was 24.4%. As for `CC1CCN(C(=O)Cn2cc(C(=O)c3ccco3)c3ccccc32)CC1`, the inhibition was 21.4%. With `Cc1cc(Cl)ccc1C(=O)C1CCCN(C(=O)c2nonc2C)C1` (stereo not drawn), the inhibition was -11%.

Take `CC(=O)c1cccc(NC(=O)C2CCN(C(=O)c3ccccc3Cl)CC2)c1`: the inhibition is -18.7%. On to `CNc1nc(Nc2ccc(C)c(Cl)c2)nc(N)c1[N+](=O)[O-]`, for which the inhibition was 68.3% (active). Consider `Cc1ccc(NC(=S)NCCN2CCOCC2)cc1`, for which the inhibition was -3.76%.

`CC(C)(C)NS(=O)(=O)c1ccc(NC(=O)C2CCCO2)cc1` (stereo not drawn): the inhibition was -21.4%.

Consider `CC(C)Oc1ccc(Oc2ccc(C(F)(F)F)cn2)cc1`, for which the inhibition was 1.31%. `O=C(C1CCCO1)N1CCN(C(=S)Nc2cccc(Cl)c2)CC1` (stereo not drawn): the inhibition is -2.49%. Turning to `O=C(COC(=O)c1cccc(Br)c1)Nc1cccc2c1C(=O)c1ccccc1C2=O`, the inhibition was 31.4% (active).

Turning to `O=C(/C=C/c1ccc(Cl)cc1)Nc1ccc(Br)cn1`, the inhibition was 34.5%.

Regarding `CCC(=O)Nc1ccc(C(=O)Nc2cccc(OC)c2)cc1`, the inhibition was 108% (active). For the compound `O=C(CN(CC1CCCO1)C(=O)CNS(=O)(=O)c1ccc(Cl)cc1)NCc1ccccc1` (stereo not drawn), the inhibition was -14%. Take `COc1ccc(/C=C(/NC(=O)c2ccccc2)C(=O)Nc2cccc(C(=O)O)c2)cc1`: the inhibition is -15.3%. For the compound `CCc1nc(SCC(=O)NNC(=O)c2ccc(C)cc2)c2ccccc2n1`, the inhibition is -1.93%. For `CCOc1cccc2c1OC1(CCCCC1)N1N=C(c3cccnc3)CC21` (stereo not drawn), the inhibition is 42.4% (active). Turning to `Cc1cc(-c2n[nH]c(=S)n2/N=C/c2ccco2)n[nH]1`, the inhibition was -9.01%. `CC(=O)c1ccc(OCCN2CCOCC2)cc1`: the inhibition is 32.1%. In the case of `COc1cc(C(=O)OCC(=O)NC(C)CCc2ccccc2)cc(OC)c1OC` (stereo not drawn), the inhibition is -9.96%. Take `COc1ccc(S(=O)(=O)NC(C)C(=O)N2CCCCCC2)cc1` (stereo not drawn): the inhibition was -16.1%. For the compound `Cc1ccc(-c2csc(N(Cc3ccco3)C(=O)c3cccs3)n2)cc1`, the inhibition is 18.8%.

For `Cc1ccc(N2C(=O)C3C4C=CC(CC4)C3C2=O)cc1Cl` (stereo not drawn), the inhibition is 6.23%.

On to `O=C(O)/C=C\C(=O)Nc1ccc(OCc2ccccc2)cc1`, for which the inhibition is 43%. Take `Nc1ccccc1SCc1cc([N+](=O)[O-])cc2c1OCOC2`: the inhibition was 62% (active). Regarding `Cc1noc(C)c1CSCC(=O)N(CCC(C)C)c1c(N)n(Cc2ccccc2)c(=O)[nH]c1=O`, the inhibition was 6.62%. Next, `CCOC(=O)C1(CCc2ccccc2)CCN(Cc2ccco2)CC1`: -2.54%. For `O=C(COC(=O)c1cccs1)Nc1ccccc1Cl`, the inhibition is 36.9% (active). For the compound `COc1ccc(C(=O)COC(=O)CNC(=O)c2cccs2)cc1Br`, the inhibition was -12%.

Consider `O=C(Cc1ccccc1)N1CCN(S(=O)(=O)c2ccc([N+](=O)[O-])cc2)CC1`, for which the inhibition is -23.6%.

`CCCCCc1c(C)nc(N2CCN(Cc3ccc4c(c3)OCO4)CC2)[nH]c1=O`: the inhibition is 7.82%. Consider `O=C(Cn1cnc2ccccc21)N/N=C/c1ccco1`, for which the inhibition was 15.9%. Turning to `CC(C)OCCCNC(=O)CN1C(=O)/C(=C/c2ccccc2F)Oc2ccccc21`, the inhibition was -4.44%.

For the compound `COc1ccccc1N1CCN(C(=O)c2cc(=O)c3cc(C)cc(C)c3o2)CC1`, the inhibition is 3.39%. Consider `CCn1c(CC(=O)Nc2ccccc2)nnc1SCC(=O)N1CCOCC1`, for which the inhibition was -10.2%.

For `Cc1cc2oc(=O)cc(CN3CCN(Cc4ccccc4)CC3)c2cc1C`, the inhibition was -3.23%. As for `CC(=O)c1ccc(N2CCN(C(=O)CCc3ccccc3)CC2)cc1`, the inhibition was 14.3%. In the case of `O=C(C1CCC(=O)N(C2CC2)C1)N1CCN(c2ccc(Cl)cc2)CC1` (stereo not drawn), the inhibition was -16%. For `COc1cc(OC)c(C(=O)Nc2ccccc2-c2ccccc2)cc1OC`, the inhibition is -5.65%. `CCOC(=O)c1cnc(Nc2nc3ccccc3o2)nc1CSC(=S)N1CCCCC1`: the inhibition is 36.8%. Take `CN1CCN(c2ccc(S(=O)(=O)N3CCCCC3)cc2NC(=O)Cc2ccccc2F)CC1`: the inhibition is -8%.

For `Cn1cnnc1SCC(=O)NNC(=O)COc1ccc(Br)cc1`, the inhibition was 1.38%. As for `Cc1ccc(C(C(=O)NCC2CCCO2)N(C(=O)c2snc(C(N)=O)c2N)c2ccc(C(C)C)cc2)o1` (stereo not drawn), the inhibition was 3.97%.

As to `CCCc1nn2c(=O)cc(CSCC(=O)Nc3cccc(C)c3)nc2s1`, the inhibition is 9.11%. As to `COc1cc2c(cc1OC)C(C)N(S(=O)(=O)c1cnc(Cl)c(Cl)c1)CC2` (stereo not drawn), the inhibition was -3.13%.

Consider `Cc1ccc(-c2csc(NC(=O)Cn3[nH]c(=O)c4ccccc4c3=O)n2)cc1`, for which the inhibition is 42.6%. Next, `CN(C(=O)C1CCOC1)c1nnc(-c2cccnc2)s1` (stereo not drawn): 22% (active); `Cc1[nH]c2ccc(C(=O)N3CCN(C)CC3)cc2c1C`: 45.9% (active). Next, `Cn1c(=O)c(=O)n(C)c2cc(S(=O)(=O)CCC(=O)N3CCCCC3)ccc21`: -4.02%; `Cc1ccc(C(=O)NCCN2CCOCC2)cc1C`: 19%.

Turning to `CCc1nnc(NC(=O)CCC(=O)N2CCN(c3cc(C)ccc3C)CC2)s1`, the inhibition was 2.43%. As for `O=C(O)c1cc(S(=O)(=O)N(Cc2ccccc2)c2cccc(C(F)(F)F)c2)ccc1Cl`, the inhibition is -2.31%.

In the case of `Cc1nn(C)cc1CNC(=O)Nc1ccc(Cl)cc1`, the inhibition is 58.7% (active).

With `Cc1ccc(-c2cc(N)on2)cc1`, the inhibition was 108% (active). On to `Cc1cc(C(=O)NCCc2ccc(Cl)cc2)c(C)o1`, for which the inhibition was 87.4% (active).

With `COc1cc2c(cc1/C=C1/NC(=O)N(c3ccccc3)C1=O)OCO2`, the inhibition was 24.2%. For `CC(NC(=O)CSc1nc2c(cc1C#N)CN(C)CC2)c1ccccc1` (stereo not drawn), the inhibition was -9.63%. For `CCC(=O)N1CCCc2ccccc21`, the inhibition is 14.2%. Take `CCN(CC)c1ccc2cc(C(N)=O)/c(=N\NC(=O)c3ccncc3)oc2c1`: the inhibition is 24.7%.

The record behind these values is PubChem BioAssay AID2315 (National Center for Advancing Translational Sciences (NCATS), 2010).
